# What was measured:
# Experiment in all cases: PBM binding z-score (relative to random genomic background probes); higher = stronger binding; sequences stand for … in GC…GCGATTGACAGCGTAGAATGAAGG
# [1] = system: FXR:RXRa (NR concentration 270 nM, RXRa partner concentration 90 nM)
# Outline: (§1)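 Random background probes are the reference for binding z-scores. These scores derive from regression-normalized fluorescence on custom Agilent 4×180K protein-binding microarrays incubated 1 h with ligand-free nuclear receptor dimers. Binding was detected with antibodies against each partner (one per run).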
# [2] = system: LXRa:RXRa (NR concentration 270 nM, RXRa partner concentration 90 nM)
# Outline: as §1
# [3] = system: LXRa homodimer (NR concentration 270 nM)
# Outline: as §1
# [4] = system: LXRb:RXRa (NR concentration 270 nM, RXRa partner concentration 90 nM)
# Outline: as §1
# [5] = system: LXRb homodimer (NR concentration 270 nM)
# Outline: as §1
# [6] = system: PPARa:RXRa (NR concentration 270 nM, RXRa partner concentration 90 nM)
# Outline: as §1
# [7] = system: PPARg:RXRa (NR concentration 180 nM, RXRa partner concentration 90 nM)
# Outline: as §1
# [8] = system: PPARg:RXRa 270nM:90nM, anti-RXR (NR concentration 270 nM, RXRa partner concentration 90 nM)
# Outline: as §1
# [9] = system: PPARg:RXRa 30nM:10nM, anti-RXR (NR concentration 30 nM, RXRa partner concentration 10 nM)
# Outline: as §1
# [10] = system: PPARg:RXRa 90nM:30nM, anti-RXR (NR concentration 90 nM, RXRa partner concentration 30 nM)
# Outline: as §1
# [11] = system: PPARg:RXRa DBDmut IVT, anti-RXR (DBD mutation: RXRa K156A/R161A, NR concentration 270 nM, RXRa partner concentration 90 nM)
# Outline: as §1
# [12] = system: PPARg:RXRa IVT, anti-PPARg (NR concentration 270 nM, RXRa partner concentration 90 nM)
# Outline: as §1
# [13] = system: PPARg DBDmut:RXRa IVT, anti-PPARg (DBD mutation: PPARg1 K132A/R137A, NR concentration 270 nM, RXRa partner concentration 90 nM)
# Outline: as §1
# [14] = system: PPARg DBDmut IVT, anti-PPARg (DBD mutation: PPARg1 K132A/R137A, NR concentration 270 nM)
# Outline: as §1
# [15] = system: PPARg homodimer (NR concentration 180 nM)
# Outline: as §1
# [16] = system: PXR:RXRa (NR concentration 270 nM, RXRa partner concentration 90 nM)
# Outline: as §1
# [17] = system: PXR homodimer (NR concentration 270 nM)
# Outline: as §1
# [18] = system: RARa:RXR (NR concentration 270 nM, RXRa partner concentration 90 nM)
# Outline: as §1
# [19] = system: RARa homodimer (NR concentration 270 nM)
# Outline: as §1
# [20] = system: RARb:RXRa (NR concentration 270 nM, RXRa partner concentration 90 nM)
# Outline: as §1
Sequence,PBM binding z-score [1],PBM binding z-score [2],PBM binding z-score [3],PBM binding z-score [4],PBM binding z-score [5],PBM binding z-score [6],PBM binding z-score [7],PBM binding z-score [8],PBM binding z-score [9],PBM binding z-score [10],PBM binding z-score [11],PBM binding z-score [12],PBM binding z-score [13],PBM binding z-score [14],PBM binding z-score [15],PBM binding z-score [16],PBM binding z-score [17],PBM binding z-score [18],PBM binding z-score [19],PBM binding z-score [20]
AGTCAAAGTTCAAGACGAGGTAACGTAAAGCACG,6.21,5.72,2.72,3.19,0.519,4.72,6.2,6.17,3.81,5.35,0.127,2.85,1.37,1.3,3.22,4.49,2.5,4.02,1.38,4.84
CCGACTGAGGCAAGGTTACCATAACGCACAGCCA,0.169,0.738,-0.295,0.593,-0.805,0.985,0.898,0.236,-0.466,0.134,-0.0464,-0.0439,-0.139,-0.814,0.4,0.18,-0.0704,0.645,0.194,0.904
TTACCAAGGTGAGCTGAGGTCGTTGCTCCAACTC,1.27,1.21,-0.608,0.819,-1.17,1.42,-0.334,0.661,-0.351,0.141,1.08,2.12,-0.398,-1.21,-0.419,4.75,0.304,1.6,-0.876,1.74
ACTATTAGTTGACTTAGGACAACCGATACGACGC,0.502,0.291,0.606,0.299,0.989,0.0286,1.11,0.164,0.448,0.273,-0.129,0.214,1.42,1.67,1.07,0.411,0.511,0.675,0.875,0.665
CCTACTGGGCCAAGGCCATTGATCAGTCAAAGCA,-0.412,-0.51,-0.664,-0.606,-0.891,-0.0978,0.449,0.724,-0.7,-0.174,2.95,2.89,-0.753,-1.61,0.0949,-0.456,-0.233,-0.557,-0.85,0.554
CCGACTGGGCCAGAAAGGTTACCATACCATCCGG,0.387,0.792,-0.182,0.895,-0.545,1.88,0.92,0.91,0.0101,0.541,0.593,0.483,-0.91,-1.13,0.203,0.831,-0.302,1.83,-0.242,1.47
CTCGAAAGGTCGGTTGCGGTGAGTATACGGATAA,2.08,1.5,0.16,1.38,0.241,2.17,0.168,0.893,0.195,0.654,0.303,0.901,0.157,0.202,0.797,1.4,-0.173,1.62,-0.203,2.92
CGAACTAGGTCATTGACAAGACAGTGAATAGTAA,3.79,2.42,0.115,2.04,-0.0491,4.5,7.38,6.17,3.72,5.54,8.29,8.45,3.1,1.15,0.882,1.26,0.00701,1.79,0.336,3.61
CAAATTAGGTCAAGGTCAAAGTCGGTTTGTGCCA,6.89,5.96,4.73,4.86,2.29,6.17,9.22,8.16,6.73,8.31,8.62,8.52,4.74,1.94,5.8,5.5,3.06,5.77,4.26,5.2
CGAACTAGGTCATCCAGAACAGTGAATACATTGA,4.08,2.69,0.739,2.14,0.118,4.64,7.99,6.91,4.38,6.42,8.45,8.49,6.73,4.45,3.59,1.48,0.368,2.32,0.855,3.83
ATCGAAAGGTCGAAGGTTAGTATACCCACCCGAA,4.06,3.5,0.517,3.05,0.649,4.71,4.46,5.12,2.51,4.28,0.165,2.11,1.15,0.865,1.68,3.34,0.404,4.69,1.42,3.76
AGAATGAGGTTATACGTAGATCAGGGATGAAAGT,2.37,1.9,0.0703,1.68,-0.152,3.09,2.07,2.01,0.736,1.73,3.98,2.18,1.78,0.781,0.69,1.28,0.675,1.93,0.93,1.44
CAAACTAGGCCACGAAAGGTCAAAGTCGAATGAC,5.14,6.19,5.85,5.69,1.75,6.2,7.45,6.7,4.3,6.62,7.17,7.41,1.6,1.85,4.86,5.73,1.95,6,2.49,4.68
TGTCAAAGTTCAAAGGCAACGTAAGTATCCACAC,6.68,6.1,4.08,3.86,1.39,5.04,8,7.39,5,7.03,-0.195,3.82,1.26,1.83,3.71,4.86,2.97,3.97,1.3,4.97
